In the supplement of paper PMC10849652:
Of roughly 8,800 targets only a part is listed; those with a hit were picked by preference. About 0.5% of all pairs of compound and target were hits.

How the values were obtained:
Assay in all cases: log2 fold change, soluble protein after heating vs DMSO (PISA); higher = thermal stabilisation; K562 lysate, 10 uM; active = over 0.2 and 3.5 SD of the protein, either way, in both replicates (recomputed)
erlotinib = compound: C#Cc1cccc(Nc2ncnc3cc(OCCOC)c(OCCOC)cc23)c1 [erlotinib]
In short: (§1)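 Pellets of K562 cells were dounce-homogenised in PBS pH 7.4 with 1 mM MgCl2, and the crude extract was held at 1 mg/mL protein for a 30 min treatment with 10 μM compound. Aliquots were heated for 3 min over 48°C-58°C and pooled before NP-40 was added to 0.5% at 4°C. The supernatant from 21,000xg for 90 min was quantified by TMTpro 16plex LC-MS/MS with channel sums equalised. Values are reported from duplicates as log-two fold change in thermal stability relative to solvent controls.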

[1] = compound: C/C(=N\NC(=O)C1=CC(=CC=C1)S(=O)(=O)N2CCOCC2)/C3=C(C=CC(=C3)Cl)O
In short: as §1

[2] = compound: C1=CC(=CC=C1C2=NC3=C(N2)C=C(C=C3)C(=O)N)OC4=CC=C(C=C4)Cl
In short: as §1

[3] = compound: C1=CC2=C(C=CC(=C2)/C=C\3/C(=O)NC(=NCC4=CC=CS4)S3)N=C1
In short: as §1

[4] = compound: C1=CC2=NC=CN=C2C=C1/C=C/3\C(=O)NC(=O)S3
In short: as §1

[5] = compound: C1=CC=C(C=C1)C2=NC(=C(N2)C3=CC=NC=C3)C4=CC(=C(C=C4)Cl)O
In short: as §1

[6] = compound: C1=CC=C2C(=C1)C3=NNC4=CC=CC(=C43)C2=O
In short: as §1

[7] = compound: C1CCN(C1)C(=O)NC2=CC=CC(=C2)NC3=NC=C(C(=N3)NCCC4=CN=CN4)Br
In short: as §1

[8] = compound: C1CN(CCC1(CC2=CC=C(C=C2)Cl)N)C3=NC=NC4=C3C=CN4
In short: as §1

IRAK-1-4 Inhibitor I = compound: C1COCCN1CCN2C3=CC=CC=C3N=C2NC(=O)C4=CC(=CC=C4)[N+](=O)[O-] [IRAK-1-4 Inhibitor I]
In short: as §1

ibrutinib = compound: C=CC(=O)N1CCC[C@@H](n2nc(-c3ccc(Oc4ccccc4)cc3)c3c(N)ncnc32)C1 [ibrutinib]
In short: as §1

[9] = compound: CC(=O)c1cnc2ccc(-c3cc(Cl)c(O)c(Cl)c3)nc2c1N[C@H]1CC[C@H](CN(C)C)CC1
In short: as §1

ralimetinib = compound: CC(C)(C)Cn1c(N)nc2ccc(-c3[nH]c(C(C)(C)C)nc3-c3ccc(F)cc3)nc21 [ralimetinib]
In short: as §1

[10] = compound: CC(C)(O)CC(=O)NCCn1ccc2ncnc(Nc3ccc(Oc4cccc(C(F)(F)F)c4)c(Cl)c3)c21
In short: as §1

[11] = compound: CC(C)C1=C2N=C(C=C(N2N=C1)NCC3=CC=CC=C3)NCCCCCCN
In short: as §1

[12] = compound: CC1=C(C(CC(=O)N1)C2=CC=C(C=C2)C(F)(F)F)C(=O)NC3=C(C=C4C(=C3)C=NN4)F
In short: as §1

[13] = compound: CC1=C(C2=C(C=C1)C(=O)C3=CC=CC=C3N2CCCN)C
In short: as §1

[14] = compound: CC1=C(C=C(C=C1)NC(=O)C2=CC(=CC=C2)C(C)(C)C#N)NC3=CC4=C(C=C3)N=CN(C4=O)C
In short: as §1

[15] = compound: CC1=C(C=C(C=C1)NC(=O)C2=CC(=CC=C2)N(C)C)NC(=O)C3=CC=C(C=C3)O
In short: as §1

[16] = compound: CC1=CC=C(C=C1)SC2=C3C=C(SC3=CN=C2)C(=O)N
In short: as §1

Measured: log2 fold change

PRRC2A (UniProt P48634)
Sequence of UniProt P48634 (P48634 whole entry, looked up): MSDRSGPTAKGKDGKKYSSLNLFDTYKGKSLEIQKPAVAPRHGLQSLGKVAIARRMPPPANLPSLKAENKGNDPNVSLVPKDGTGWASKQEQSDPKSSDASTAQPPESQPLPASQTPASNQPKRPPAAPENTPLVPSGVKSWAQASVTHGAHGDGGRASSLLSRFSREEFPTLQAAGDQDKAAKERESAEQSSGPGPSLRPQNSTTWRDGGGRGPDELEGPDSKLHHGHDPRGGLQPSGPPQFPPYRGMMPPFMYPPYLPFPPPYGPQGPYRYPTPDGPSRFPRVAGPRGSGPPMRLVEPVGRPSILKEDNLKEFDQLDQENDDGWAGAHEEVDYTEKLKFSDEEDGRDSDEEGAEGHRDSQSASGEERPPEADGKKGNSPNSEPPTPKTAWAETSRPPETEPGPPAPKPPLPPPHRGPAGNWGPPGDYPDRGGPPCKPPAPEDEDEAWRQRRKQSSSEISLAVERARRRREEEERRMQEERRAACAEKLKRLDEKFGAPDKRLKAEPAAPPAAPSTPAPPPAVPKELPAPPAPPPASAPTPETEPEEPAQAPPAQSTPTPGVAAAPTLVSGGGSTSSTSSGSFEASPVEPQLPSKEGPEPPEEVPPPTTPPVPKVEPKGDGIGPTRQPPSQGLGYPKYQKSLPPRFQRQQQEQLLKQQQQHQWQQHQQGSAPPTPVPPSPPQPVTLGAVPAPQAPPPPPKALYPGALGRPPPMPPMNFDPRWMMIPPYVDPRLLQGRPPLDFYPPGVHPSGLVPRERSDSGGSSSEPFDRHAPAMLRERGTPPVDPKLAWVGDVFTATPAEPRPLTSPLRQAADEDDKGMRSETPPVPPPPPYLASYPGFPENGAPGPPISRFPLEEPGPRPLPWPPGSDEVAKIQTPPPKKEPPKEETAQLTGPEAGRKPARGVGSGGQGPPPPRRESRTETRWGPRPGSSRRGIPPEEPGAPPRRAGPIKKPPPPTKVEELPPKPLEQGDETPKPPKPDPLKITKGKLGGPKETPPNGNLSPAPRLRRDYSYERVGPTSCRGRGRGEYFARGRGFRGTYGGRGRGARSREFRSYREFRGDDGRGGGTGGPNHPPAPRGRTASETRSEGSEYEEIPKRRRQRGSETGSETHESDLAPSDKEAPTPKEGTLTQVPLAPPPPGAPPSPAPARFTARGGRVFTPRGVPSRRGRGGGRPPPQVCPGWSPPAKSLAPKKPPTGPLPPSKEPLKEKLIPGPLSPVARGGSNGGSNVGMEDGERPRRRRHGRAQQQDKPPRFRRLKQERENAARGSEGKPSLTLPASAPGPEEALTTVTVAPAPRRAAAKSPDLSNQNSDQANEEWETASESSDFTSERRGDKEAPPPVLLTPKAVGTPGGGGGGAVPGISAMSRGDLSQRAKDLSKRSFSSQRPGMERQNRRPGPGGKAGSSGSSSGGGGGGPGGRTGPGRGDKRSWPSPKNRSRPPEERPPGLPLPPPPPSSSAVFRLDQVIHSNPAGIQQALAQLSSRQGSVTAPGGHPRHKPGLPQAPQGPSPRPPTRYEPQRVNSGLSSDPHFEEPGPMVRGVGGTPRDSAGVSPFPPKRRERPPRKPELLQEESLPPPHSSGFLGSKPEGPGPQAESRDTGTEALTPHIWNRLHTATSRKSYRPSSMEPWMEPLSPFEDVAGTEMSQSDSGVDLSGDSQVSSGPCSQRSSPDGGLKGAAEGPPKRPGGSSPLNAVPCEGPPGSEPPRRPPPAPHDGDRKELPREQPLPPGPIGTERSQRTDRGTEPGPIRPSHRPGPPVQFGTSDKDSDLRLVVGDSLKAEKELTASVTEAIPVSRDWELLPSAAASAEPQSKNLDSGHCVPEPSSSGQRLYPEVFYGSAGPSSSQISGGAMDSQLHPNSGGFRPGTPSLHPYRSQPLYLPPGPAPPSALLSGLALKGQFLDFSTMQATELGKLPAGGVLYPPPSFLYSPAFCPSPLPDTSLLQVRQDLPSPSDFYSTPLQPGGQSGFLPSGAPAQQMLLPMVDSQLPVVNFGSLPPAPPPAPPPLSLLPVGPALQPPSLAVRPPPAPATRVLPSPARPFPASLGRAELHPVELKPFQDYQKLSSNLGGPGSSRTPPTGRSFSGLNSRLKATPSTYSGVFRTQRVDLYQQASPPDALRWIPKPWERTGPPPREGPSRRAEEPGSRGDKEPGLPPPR
active: [14] -0.26
inactive: erlotinib -0.026 | [1] -0.018 | [2] 0.073 | [3] -0.002 | [4] 0.006 | [5] -0.09 | [6] 0.014 | [7] 0.01 | [8] 0.006 | IRAK-1-4 Inhibitor I 0.026 | ibrutinib 0.006 | [9] -0.014 | ralimetinib -0.01 | [10] -0.02 | [11] 0.002 | [12] 0.015 | [13] -0.003 | [15] 0.003 | [16] -0.026

POLR2F (UniProt P61218)
inactive: erlotinib -0.05 | [1] -0.272 | [2] 0.069 | [3] -0.091 | [4] 0.033 | [5] 0.076 | [6] 0.01 | [7] 0.101 | [8] 0.019 | IRAK-1-4 Inhibitor I -0.052 | ibrutinib 0.02 | [9] 0.051 | ralimetinib -0.238 | [10] -0.059 | [11] -0.11 | [12] -0.039 | [13] 0.096 | [14] 0.009 | [15] -0.157 | [16] 0.009

PDS5A (UniProt Q29RF7)
Sequence of UniProt Q29RF7 (Q29RF7 whole entry, looked up): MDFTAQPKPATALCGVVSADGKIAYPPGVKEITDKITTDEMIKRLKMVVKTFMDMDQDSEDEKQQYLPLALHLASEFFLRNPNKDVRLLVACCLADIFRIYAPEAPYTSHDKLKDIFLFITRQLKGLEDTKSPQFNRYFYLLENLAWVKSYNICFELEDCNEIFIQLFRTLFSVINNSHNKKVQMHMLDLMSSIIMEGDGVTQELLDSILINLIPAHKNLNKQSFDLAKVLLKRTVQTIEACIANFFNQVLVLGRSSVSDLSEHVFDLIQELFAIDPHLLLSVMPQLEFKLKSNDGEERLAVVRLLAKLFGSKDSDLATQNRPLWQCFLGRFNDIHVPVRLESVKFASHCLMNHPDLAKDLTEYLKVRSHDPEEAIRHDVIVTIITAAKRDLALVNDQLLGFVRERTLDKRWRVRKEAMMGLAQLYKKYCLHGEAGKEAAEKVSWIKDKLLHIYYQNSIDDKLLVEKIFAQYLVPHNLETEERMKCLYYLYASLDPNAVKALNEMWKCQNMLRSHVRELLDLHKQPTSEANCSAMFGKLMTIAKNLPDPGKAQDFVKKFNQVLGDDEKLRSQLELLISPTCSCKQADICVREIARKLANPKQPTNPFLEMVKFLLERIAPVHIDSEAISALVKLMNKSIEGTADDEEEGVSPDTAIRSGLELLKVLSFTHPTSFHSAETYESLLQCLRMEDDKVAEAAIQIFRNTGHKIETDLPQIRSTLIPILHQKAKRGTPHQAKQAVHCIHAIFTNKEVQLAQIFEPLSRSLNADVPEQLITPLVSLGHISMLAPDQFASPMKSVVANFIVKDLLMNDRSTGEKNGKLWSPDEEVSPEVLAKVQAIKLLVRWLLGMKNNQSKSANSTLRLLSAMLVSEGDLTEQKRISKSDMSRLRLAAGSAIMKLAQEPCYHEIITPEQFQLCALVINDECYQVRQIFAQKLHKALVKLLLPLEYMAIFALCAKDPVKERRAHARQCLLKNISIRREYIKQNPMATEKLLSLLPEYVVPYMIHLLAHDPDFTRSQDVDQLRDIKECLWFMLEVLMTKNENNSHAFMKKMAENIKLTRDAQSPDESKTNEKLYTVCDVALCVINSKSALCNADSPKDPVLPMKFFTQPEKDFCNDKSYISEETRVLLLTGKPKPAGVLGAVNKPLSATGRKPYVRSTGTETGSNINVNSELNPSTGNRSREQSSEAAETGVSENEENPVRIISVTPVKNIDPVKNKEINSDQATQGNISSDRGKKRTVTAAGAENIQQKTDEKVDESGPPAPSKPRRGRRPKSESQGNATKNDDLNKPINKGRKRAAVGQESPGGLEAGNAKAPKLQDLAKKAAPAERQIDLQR
inactive: erlotinib 0.043 | [1] -0.015 | [2] -0.029 | [3] 0.052 | [4] 0.032 | [5] 0.012 | [6] -0.038 | [7] -0.005 | [8] 0.001 | IRAK-1-4 Inhibitor I -0.015 | ibrutinib 0 | [9] 0.013 | ralimetinib 0.008 | [10] -0.017 | [11] -0.029 | [12] 0.023 | [13] -0.038 | [14] 0.017 | [15] 0.031 | [16] 0.039

PPIL2 (UniProt Q13356)
Sequence of UniProt Q13356 (Q13356 whole entry, looked up): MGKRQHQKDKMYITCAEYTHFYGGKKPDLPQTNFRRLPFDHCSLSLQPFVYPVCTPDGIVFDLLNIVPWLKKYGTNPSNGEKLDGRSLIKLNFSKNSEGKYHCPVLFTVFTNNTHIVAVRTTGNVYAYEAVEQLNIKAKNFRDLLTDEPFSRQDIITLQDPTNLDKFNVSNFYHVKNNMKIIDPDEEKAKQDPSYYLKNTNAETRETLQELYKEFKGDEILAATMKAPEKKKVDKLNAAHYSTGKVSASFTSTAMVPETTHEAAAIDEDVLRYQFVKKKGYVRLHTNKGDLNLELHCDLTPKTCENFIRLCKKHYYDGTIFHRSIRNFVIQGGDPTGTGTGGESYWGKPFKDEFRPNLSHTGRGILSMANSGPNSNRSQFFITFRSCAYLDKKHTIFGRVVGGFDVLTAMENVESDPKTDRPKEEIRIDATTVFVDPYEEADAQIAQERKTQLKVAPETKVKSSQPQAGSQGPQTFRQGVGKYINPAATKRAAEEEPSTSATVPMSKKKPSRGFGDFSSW
inactive: erlotinib -0.03 | [1] 0.02 | [2] 0.007 | [3] 0.021 | [4] -0.002 | [5] 0.039 | [6] -0.045 | [7] -0.036 | [8] 0.003 | IRAK-1-4 Inhibitor I -0.016 | ibrutinib -0.002 | [9] -0.003 | ralimetinib 0.02 | [10] 0.025 | [11] 0.046 | [12] 0.011 | [13] -0.017 | [14] 0.033 | [15] 0.003 | [16] 0.005

PELO (UniProt Q9BRX2)
inactive: erlotinib 0 | [1] -0.047 | [2] -0.058 | [3] -0.014 | [4] -0.002 | [5] 0 | [6] -0.038 | [7] -0.021 | [8] -0.049 | IRAK-1-4 Inhibitor I 0 | ibrutinib 0.034 | [9] -0.004 | ralimetinib 0.04 | [10] -0.035 | [11] 0.005 | [12] -0.02 | [13] -0.012 | [14] -0.005 | [15] 0.001 | [16] 0.002

PRC1 (UniProt O43663)
Sequence of UniProt O43663 (O43663 whole entry, looked up): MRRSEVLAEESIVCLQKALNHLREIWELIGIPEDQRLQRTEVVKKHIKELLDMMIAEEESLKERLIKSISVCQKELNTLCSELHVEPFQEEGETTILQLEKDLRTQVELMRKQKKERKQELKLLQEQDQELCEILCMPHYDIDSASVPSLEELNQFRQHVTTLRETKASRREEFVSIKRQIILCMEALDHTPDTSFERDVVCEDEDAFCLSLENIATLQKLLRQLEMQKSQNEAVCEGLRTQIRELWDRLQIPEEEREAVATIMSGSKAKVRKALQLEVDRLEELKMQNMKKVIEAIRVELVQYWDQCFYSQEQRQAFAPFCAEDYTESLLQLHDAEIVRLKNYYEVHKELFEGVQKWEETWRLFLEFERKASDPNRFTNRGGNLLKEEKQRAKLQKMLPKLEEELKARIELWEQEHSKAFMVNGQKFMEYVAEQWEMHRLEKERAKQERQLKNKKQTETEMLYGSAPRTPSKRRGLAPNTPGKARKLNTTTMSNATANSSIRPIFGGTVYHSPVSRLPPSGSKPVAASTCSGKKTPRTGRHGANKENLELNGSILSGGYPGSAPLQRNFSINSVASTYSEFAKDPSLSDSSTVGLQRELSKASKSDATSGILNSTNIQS
inactive: erlotinib 0.026 | [1] 0.027 | [2] 0.013 | [3] -0.026 | [4] -0.004 | [5] 0.059 | [6] -0.054 | [7] -0.011 | [8] 0.126 | IRAK-1-4 Inhibitor I 0.008 | ibrutinib -0.007 | [9] 0.009 | ralimetinib -0.016 | [10] 0.01 | [11] 0.01 | [12] 0.039 | [13] -0.006 | [14] 0.025 | [15] 0.021 | [16] 0.059

PUS3 (UniProt Q9BZE2)
inactive: erlotinib -0.014 | [1] 0.043 | [2] -0.028 | [3] -0.048 | [4] 0.048 | [5] -0.006 | [6] -0.064 | [7] -0.028 | [8] 0.097 | IRAK-1-4 Inhibitor I -0.058 | ibrutinib -0.034 | [9] -0.025 | ralimetinib 0.05 | [10] 0.094 | [11] -0.046 | [12] 0.045 | [13] 0.136 | [14] -0.12 | [15] -0.006 | [16] 0

PLEKHF1 (UniProt Q96S99)
Sequence of UniProt Q96S99 (Q96S99 whole entry, looked up): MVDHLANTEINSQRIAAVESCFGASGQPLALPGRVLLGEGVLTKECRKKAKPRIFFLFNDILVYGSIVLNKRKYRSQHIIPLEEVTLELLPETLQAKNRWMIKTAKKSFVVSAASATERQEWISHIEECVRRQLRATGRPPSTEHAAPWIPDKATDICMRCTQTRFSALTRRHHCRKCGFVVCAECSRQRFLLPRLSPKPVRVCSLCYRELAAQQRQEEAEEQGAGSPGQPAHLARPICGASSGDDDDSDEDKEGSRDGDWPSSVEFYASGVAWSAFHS
inactive: erlotinib 0.027 | [1] 0.032 | [2] -0.067 | [3] 0.006 | [4] 0.05 | [5] 0.017 | [6] -0.019 | [7] -0.032 | [8] 0.029 | IRAK-1-4 Inhibitor I -0.024 | ibrutinib -0.004 | [9] 0.015 | ralimetinib 0.053 | [10] -0.042 | [11] 0.002 | [12] -0.069 | [13] -0.025 | [14] -0.002 | [15] -0.017 | [16] 0.015
